The full ranking holds about 110,000 compounds; the median of “z-score” is about -0.1, and the highest 2% start at about 2. The full list was thinned out, with the highest values kept by preference. Active and inactive are the calls of the source.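 How the source made its calls: active means z-score in the third read window above 3 or below -3; inactive means the rest.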
Molecular target: Metabotropic glutamate receptor 8 (Rattus norvegicus) (UniProt P70579)
Test: rat mGluR8 modulators via GIRK flux, primary screen, cell-based, thallium flux, HTS (AID 488969)
Settings: HEK293 rat mGluR8, GIRK (G protein-gated inwardly rectifying potassium channel) thallium flux, FluoZin2; at 10 µM; stronger effect = higher value; submaximal glutamate (EC20) added with thallium

Metabotropic glutamate receptor 8 (Rattus norvegicus), sequence (P70579 whole entry, looked up): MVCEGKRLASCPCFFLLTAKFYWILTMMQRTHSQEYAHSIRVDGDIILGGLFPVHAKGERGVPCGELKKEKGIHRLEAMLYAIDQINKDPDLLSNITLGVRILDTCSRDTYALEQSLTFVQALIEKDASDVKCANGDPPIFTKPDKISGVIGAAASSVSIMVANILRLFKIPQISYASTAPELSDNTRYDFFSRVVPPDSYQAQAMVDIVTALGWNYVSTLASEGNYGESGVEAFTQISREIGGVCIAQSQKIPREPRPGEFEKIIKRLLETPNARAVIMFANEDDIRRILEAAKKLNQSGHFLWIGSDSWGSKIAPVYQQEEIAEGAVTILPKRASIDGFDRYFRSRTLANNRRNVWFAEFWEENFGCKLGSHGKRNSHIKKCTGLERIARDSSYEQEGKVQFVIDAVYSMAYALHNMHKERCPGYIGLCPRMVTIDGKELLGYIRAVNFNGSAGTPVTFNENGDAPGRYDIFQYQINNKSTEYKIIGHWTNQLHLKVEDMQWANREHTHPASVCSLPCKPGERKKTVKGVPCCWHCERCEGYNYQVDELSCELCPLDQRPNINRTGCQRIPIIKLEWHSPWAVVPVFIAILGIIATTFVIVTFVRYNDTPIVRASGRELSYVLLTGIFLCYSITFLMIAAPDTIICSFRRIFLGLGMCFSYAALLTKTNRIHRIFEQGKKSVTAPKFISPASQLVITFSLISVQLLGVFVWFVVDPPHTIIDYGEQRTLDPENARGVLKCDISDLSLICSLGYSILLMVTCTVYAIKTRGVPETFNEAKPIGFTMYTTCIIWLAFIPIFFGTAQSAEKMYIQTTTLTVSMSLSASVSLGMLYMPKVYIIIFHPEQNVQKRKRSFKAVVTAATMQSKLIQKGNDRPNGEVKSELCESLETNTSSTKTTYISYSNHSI

SMILES | z-score
Fc1cccc(F)c1CSc1nc2ccccc2[nH]1 | -0.786
COc1ccccc1-n1c(CNC(=O)COc2ccccc2)n[nH]c1=S | 2.71
COc1cc(S(=O)(=O)N(Cc2ccccn2)Cc2ccco2)ccc1-n1cnnn1 | -0.493
CC1=NN(C(=O)COc2ccccc2C)C(O)(c2ccc(Cl)cc2)C1 (centres undefined) | -0.867
C/C=C/c1ccc(OCCOCCOc2cccc3cccnc23)c(OC)c1 | -0.356
CCOc1ccc(N=CC2=C(O)CC(C)(C)CC2=O)cc1 | 0.649
CCC(CC)C1C(C#N)=C(N)Oc2n[nH]c(-c3ccccc3)c21 (centres undefined) | -0.557
CC1=NN(C(N)=S)C(=O)C1N=Nc1ccccc1C (centres undefined) | 2.97
CCCNC(=O)CS(=O)(=O)Cc1nc(-c2cccc(OC)c2)oc1C | 0.16
O=C1CC(c2cccc(F)c2)SC(N(c2ccccc2)c2ccccc2)=N1 (centres undefined) | -0.127
O=C1c2oc3ccc(Cl)cc3c(=O)c2C(c2ccco2)N1CCN1CCOCC1 (centres undefined) | 0.841
O=C(CN(C(=O)Cn1nnc(-c2cccs2)n1)c1ccc2c(c1)OCCO2)NC1CCCCC1 | -0.0843
CNC(=O)CSc1nnnn1CCCOC | 0.0742
N#CC1=C(SCC(=O)NCc2ccccc2)NC(=O)CC1c1ccco1 (centres undefined) | 1.77
COC(=O)c1c(NC(=O)CSc2nnnn2-c2ccccc2)sc2c1CCC(C)C2 (centres undefined) | -0.121
CCC/C(=N/NC(=O)c1cccc(Cl)c1)c1ccccc1 | 5.45 (active)
CCC1CCCCN1CCn1c(=S)[nH]c2cc(OC)c(OC)cc2c1=O (centres undefined) | 2.07
C=CCN(CC=C)S(=O)(=O)c1ccc(NC(=S)NC(=O)c2ccc(-c3ccccc3)cc2)cc1 | -0.107
CCn1c(O)c(N=NC2=NC(=O)CS2)c2ccccc21 | 0.217
C/C(=N\NC(=O)c1ccc(Cl)cc1)c1ccc(Br)s1 | 8.88 (active)
O=C1Nc2ccccc2S/C1=C/Nc1cccc(Cl)c1 | -0.29
N#Cc1cc2cc3c(cc2nc1N1CCOCC1)OCO3 | -0.918
CC(NC(=O)COc1ccccc1-c1ccccc1)c1ccccc1 (centres undefined) | -0.192
CCC(C)NC(=O)CSc1nc2c(sc(=S)n2Cc2ccco2)c(=O)n1-c1ccccc1 (centres undefined) | 0.437

SMILES | z-score
CCNC(=S)NNC(=O)c1cccn(Cc2ccc(Cl)cc2Cl)c1=O | -0.0504
O=C1CC(C(F)(F)C(F)(F)C(F)(F)C(F)(F)F)=Nc2ccccc2N1 | -0.248
N=c1c2c(ncn1CCN1CCOCC1)Oc1ccc3ccccc3c1C2c1ccccc1 (centres undefined) | 4.03 (active)
CCOC(=O)c1c(-c2ccc(C)o2)csc1NC(=S)NC(=O)c1ccccc1Br | 0.406
Cc1cc(C)nc(N=Nc2c(O)n(Cc3ccc(Cl)cc3)c3ccccc23)n1 | 0.0163
O=C(OCc1ccc([N+](=O)[O-])cc1)c1ccc(N2CCCC2)c([N+](=O)[O-])c1 | 0.344
CCN(CC)CCn1c(SCC(=O)NCc2ccco2)nc2c(sc3ccccc32)c1=O | -0.759
CCOc1cc(C(=O)OCC(=O)c2c(N)n(C)c(=O)n(C)c2=O)cc(OCC)c1OCC | -0.112
CCOc1c(Cl)cc(Cl)cc1CNCCNCCO | 0.738
Cc1oncc1C(=S)Nc1ccccc1 | 12.4 (active)
O=S(=O)(NCCc1csc(-c2cccnc2)n1)c1ccc(Cl)s1 | 2.22
COc1ccc(-n2c(C)nc3cc(C(=O)NCc4ccc5c(c4)OCO5)ccc32)cc1 | -0.347
O=C(NCCO)c1scc2c1OCCO2 | 0.107
O=C(OCc1ccccc1)Oc1cncc(C(=O)O)c1 | 2.64
Cc1ccc(-c2nc3ccccn3c2NC(=O)c2ccco2)cc1 | 0.65
CN1CCN(Cc2cc(=O)oc3cc4c(cc23)CCC4)CC1 | 0.745
Cc1cccc(C)c1Nc1c(-c2ccsc2)nc2ncccn12 | -0.464
N#Cc1nc(COc2ccccc2)oc1N1CCN(c2cccc(Cl)c2)CC1 | 3.31 (active)
O=C1C(Cl)=C(N2CCOCC2)C(=O)N1c1cccc(Cl)c1 | 13.9 (active)
Cc1cc(C)cc(SCc2noc(C(=O)NCC3CCCO3)c2C(=O)O)c1 (centres undefined) | -0.238
O=C(Nc1cnc2ccccn2c1=O)c1ccc(Cl)cc1 | -0.161
O=c1c(-c2nnc(SCc3ccc(Cl)cc3)o2)cccn1Cc1ccccc1 | 0.618
N/C(Cc1cccs1)=N\OC(=O)COc1ccccc1 | -1.06
C/C(N)=C(/C#N)C(=O)CSc1nc2cc(Cl)ccc2c(=O)n1-c1ccc(C)cc1 | 2.69

SMILES | z-score
O=C(Nc1nc2c(s1)CCCC2)Oc1ccccc1 | -0.198
CCc1nnc(NC(=O)CN2CCN(c3cccc(OC)c3)CC2)s1 | 0.136
CCCCn1c(SCC(N)=O)nc2c(sc3ccccc32)c1=O | 3.23 (active)
Cc1ccc2c(c1)N(CC(=O)NCc1ccco1)C(=O)CO2 | -0.265
CCOc1ccc(-c2nnc(-c3cccnc3)o2)cc1OCC | 0.0661
O=C(NCCC1=CCCCC1)C1CCCN(S(=O)(=O)c2cccnc2)C1 (centres undefined) | 0.742
O=C(c1scc2c1CCCC2)N1CCCCC1 | -0.475
COc1cc(C)c(-c2cc(C(=O)O)c(C)o2)cc1C(C)C | -0.106
Cc1cccc(C(=O)Oc2csc(=S)n2C(=O)c2cccc(C)c2)c1 | 0.282
Fc1ccc(NC(=S)Nc2cccc(Cl)c2)cc1 | 1.26
CCSc1nnc(NC(=O)C2Cc3ccccc3CN2S(=O)(=O)CC)s1 (centres undefined) | 0.295
CCCc1nc(SCC(=O)N2CCN(c3ccccc3)CC2)c2c(=O)n(C)c(=O)n(C)c2n1 | 2.39
Cc1ccc(NC(=S)N/N=C/c2ccc(OCCC(C)C)cc2)c(C)c1 | 0.599
O=C(CN(C(=O)c1cccc([N+](=O)[O-])c1)C1CCCCC1)Nc1ccc(Cl)c([N+](=O)[O-])c1 | -0.137
CCN(CC)C(=O)COc1ccc2oc(C)c(C(=O)OC)c2c1 | 3.23 (active)
O=c1cc(-c2ccccc2)[nH][nH]1 | 0.252
CCCCC1CC(CSC(=N)N)OC1=O (centres undefined) | 0.732
Cc1ccc(S(=O)(=O)NCCCCCC(=O)N(C)C)cc1 | 2.19
CCCCOc1ccc(C(=O)N/C(=C\c2cccc([N+](=O)[O-])c2)C(=O)OC(C)C)cc1 | 0.536
CC1(C)Cc2c(sc3[nH]c(=S)n(Cc4ccco4)c(=O)c23)CO1 | 8.31 (active)
CC12CNCC(C)(CN(C(c3ccccc3)c3ccccc3)C1)C2 | 1.25
CCCCOCCCNC(=O)/C=C/c1ccccc1Cl | -0.149
CCOC(=O)/C(C#N)=C/c1cc2ccccc2nc1Cl | -0.3
O=C(c1cccn(Cc2cccc(Cl)c2)c1=O)N1CCOCC1 | 0.0735

SMILES | z-score
CN(C)c1ccc(C(=O)Nc2nc3c(s2)CCCC3)cc1 | 0.874
S=C(N/N=C/c1ccccc1Cl)Nc1ccccc1 | 6.51 (active)
CCOC(=O)c1csc(NC(=O)Nc2cccc(Cl)c2)n1 | -0.0455
CC(=O)c1ccc(NC(=O)CCn2c(=O)oc3ccccc32)cc1 | -0.318
Cc1sc(NC(=O)c2cc(-c3ccc(Cl)cc3)nc3ccccc23)c(C(N)=O)c1C | -0.126
CCCOC(=O)C1[C@H]2C(=O)N(C(C)c3ccc(OC)cc3)C[C@]23C=C[C@H]1O3 (some centres undefined) | 0.656
CC12CCC(C(=O)N(NC(=O)c3ccccc3Cl)C1=O)C2(C)C (centres undefined) | 0.00342
CC(=O)c1cnc(Nc2ccccc2)s1 | 0.548
CN1CCN(C(=O)c2ccc(-c3nn(C)c(=O)c4ccccc34)cc2)CC1 | -0.877
Cc1ccccc1NC(=S)NNc1ncc(C(F)(F)F)cc1Cl | 0.522
Clc1ccc(C2=Nn3c(nnc3-c3cccs3)SC2)cc1 | -0.153
CCN(CC)C(=S)NC(=O)c1ccc(Cl)cc1Cl | 2.95
CC1=C(C(=O)OC(C)C)C(c2cncc(-c3ccc(F)cc3)c2)C(C#N)=C(N)O1 (centres undefined) | -0.367
COc1cccc2cc(C(=O)N3CCN(c4ncccn4)CC3)c(=O)oc12 | -0.344
CC1Nc2nc(N(C)C)[nH]c(=O)c2NC1C (centres undefined) | 0.838
NC(=S)N/N=C/c1ccccc1 | 0.103
CCOC(=O)C(=O)N=Nc1c(O)[nH]c2ccccc12 | -0.0577
COC(=O)c1cn(CC(=O)N2CCCCC2C)c2ccccc12 (centres undefined) | -0.213
Cc1cc(Cl)ccc1NC(=S)NCc1ccccc1Cl | 0.000558
CC(OC(=O)c1nsc(Cl)c1Cl)C(=O)NC(C)(C)C (centres undefined) | 0.181
O=C(CN(c1ccc(Cl)cc1)S(=O)(=O)c1ccccc1)N1CCN(c2ccccc2)CC1 | -0.37
CC1CCC(NC(=O)Cn2c(=O)[nH]c3ccsc3c2=O)CC1 (centres undefined) | -0.274
CCOc1ccc(OCC(=O)Nc2ccc(OC)cc2)cc1 | -0.476
O=C(Nc1nnc(-c2ccc3c(c2)CCCC3)o1)C1COc2ccccc2O1 (centres undefined) | 7.22 (active)

SMILES | z-score
CCOC(=O)C1=C(c2ccccc2)Nc2c(c(=O)n(C)c(=O)n2C)C1c1ccc(O)c(OC)c1 (centres undefined) | 0.108
Cc1cccc(C(=O)/C=C2/c3ccccc3CC(C)(C)N2C)c1 | -0.509
O=C(NC(=S)NCc1ccc(-c2nc3ccccc3s2)cc1)c1ccco1 | 2.52
Cc1c(Cl)cccc1NC(=O)CNc1cccc(S(=O)(=O)N(C)C)c1 | -0.138
CCOC(=O)c1ccc(NC(=S)N2CCSC2c2ccc(Br)cc2)cc1 (centres undefined) | 0.308
COc1ccc(-c2nc(C#N)c(NCCCN(C)C)o2)cc1OC | 11.2 (active)
CCc1nc2c(sc3nc4c(cc32)COC(C)(C)C4)c(=O)n1Cc1ccccc1 | -0.115
S=C(Nc1cccc(Cl)c1)Nc1ccccc1Oc1ccccc1 | 15.4 (active)
CCOC(=O)C1CCN(C(=O)c2cccc(Cl)c2)CC1 | 0.0552
O=C(Nc1ccccc1)Nc1ccc(C(=O)N2CCOCC2)cc1 | -0.0267
CCCNC(=S)Nc1ccc(Oc2ccccc2)cc1 | 0.463
Cc1ccc(C)c(NC(=S)NNC(=O)c2cc3c(s2)CCC(C)C3)c1 (centres undefined) | 10.3 (active)
COC(=O)Nc1nnc(Cc2ccc(Cl)cc2)s1 | 2.4
O=C(NCC1CCCO1)C(c1ccc(F)cc1)N(Cc1ccc(F)cc1)C(=O)Cn1nnc(-c2cccs2)n1 (centres undefined) | 2.46
CCOc1cc(N2CCOCC2)c(OCC)cc1NC(=O)Cc1cccc2ccccc12 | -0.178
O=C(O)CC(Cc1ccccc1)c1ccc2c(c1)OCO2 (centres undefined) | 0.249
Cc1ccc(OCC(=O)NC(=S)Nc2ccc(Br)c(C)n2)cc1 | 1.02
C/C(=N/NC(=O)c1ccc2c(c1)OCO2)c1cccc(NC(=O)C(C)(C)C)c1 | -0.191
CCOC(=O)/C=c1\s/c(=C\c2ccc(C)cc2)c(=O)n1CC(=O)NCc1ccco1 | 0.0354
Cc1ccc(/C=C(\NC(=O)c2ccc(C)cc2)c2nc(=S)[nH][nH]2)cc1 | 0.31
CNc1ccc(Br)cc(C(=O)/C=C/c2ccc(OC)cc2)c1=O | 0.019
CCN(CC(=O)Nc1ccc(OC)c(OC)c1)S(=O)(=O)c1ccc(C)cc1 | 0.404
COc1ccc(CCNC(=O)C2CCN(S(=O)(=O)c3ccc(OC)c(OC)c3)CC2)cc1 | -0.362

Reference: PubChem BioAssay AID488969 (Vanderbilt High Throughput Screening Facility, 2010)
